The results in this text go back to PubChem BioAssay (Tox21).

The structures appear in SMILES notation. Results filed as inconclusive are left out. A call without a number means that no potency is given here. Some structures have more than one record in an assay (separate samples or runs), and their calls can disagree. Activity calls are given as the source filed them. The call rests on the fitted dose curve.
Potency means the concentration at half of the fitted maximal effect.

Sequence of Acetylcholinesterase (Homo sapiens) (P22303 whole entry, looked up): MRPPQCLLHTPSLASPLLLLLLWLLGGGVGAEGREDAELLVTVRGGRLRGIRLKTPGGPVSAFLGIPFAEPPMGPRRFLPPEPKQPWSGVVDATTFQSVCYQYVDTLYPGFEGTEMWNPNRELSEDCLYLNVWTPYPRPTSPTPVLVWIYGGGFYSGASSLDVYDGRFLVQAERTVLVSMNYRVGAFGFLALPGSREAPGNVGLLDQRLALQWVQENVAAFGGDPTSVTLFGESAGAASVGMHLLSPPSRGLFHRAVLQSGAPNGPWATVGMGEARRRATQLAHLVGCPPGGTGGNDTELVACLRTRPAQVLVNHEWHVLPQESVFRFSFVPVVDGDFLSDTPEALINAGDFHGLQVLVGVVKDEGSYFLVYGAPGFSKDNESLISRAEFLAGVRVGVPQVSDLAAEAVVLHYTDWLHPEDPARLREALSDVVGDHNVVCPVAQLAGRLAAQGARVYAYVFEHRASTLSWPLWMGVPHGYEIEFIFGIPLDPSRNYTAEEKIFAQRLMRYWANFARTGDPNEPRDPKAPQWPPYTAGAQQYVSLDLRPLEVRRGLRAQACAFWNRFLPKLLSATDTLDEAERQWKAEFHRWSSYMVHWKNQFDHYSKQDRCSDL

The target in one assay is Acetylcholinesterase (Homo sapiens) (UniProt P22303). Kind of assay: Acetylcholinesterase (AChE) small molecule antagonists: colormetric cell-based qHTS assay (AID 1347395). Further: nearly all actives have a fitted effect of over 30% in size. The settings on record: SH-SY5Y cells AChE activity, colorimetric (Ellman); series mostly up to 115 µM. An outline of the steps:
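After overnight attachment at 37 C, SH-SY5Y cells get 30 min compound exposure; detection cocktail (acetylthiocholine, DTNB) then incubates 90 min at 37 C, and absorbance reflects AChE-generated thiocholine.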
A general note: Quantitative high-throughput screening tests each substance at several concentrations.
Consider `CCOc1ccc(OCC)c(Cl)c1`, for which the Potency entry is “inactive”.
Still for that read-out and setting: the value for `CN(C)CCCOC1(Cc2ccccc2)CCCCCC1` was “inactive”.
Same read-out and setting: in the case of `COC(=O)C(C)O` (stereo not given) it was “inactive”; in that of `CC(C)C(C)(C)C(C)(C)C(C)(C)S`, “inactive”.
Turning to `O=C1Nc2ccccc2C1(c1ccc(O)cc1)c1ccc(O)cc1`, the Potency entry was “inactive”.
Still for that read-out and setting: in the case of `CCCCCC(=O)OCCc1ccccc1` it was “inactive”.
As for `Nc1ccc(/C=C/c2ccc(N)cc2S(=O)(=O)O)c(S(=O)(=O)O)c1`, the activity, negative = inhibition is -0.352% [at 0.435 µM] (inactive).
In the case of `O=C1NC2NC(=O)NC2N1` (stereo not given), the Potency result is “inactive”.
The same measure, in the same setting: in the case of `CCCCCCC(O)CCOC(C)=O` (stereo not given) it was “inactive”; in that of `Cc1cnc(NC(=O)C2=C(O)c3ccccc3S(=O)(=O)N2C)s1`, “inactive”.
With `NNc1nc(-c2ccccc2)cs1`, the Potency entry was “inactive”.
Take `C/C(C=O)=C\c1ccccc1`: the Potency entry was “inactive”.
Still for that read-out and setting: the value for `CC12CCC(C1)C(C)(C)C2O` (stereo not given) was “inactive”; that for `O=Cc1c2ccccc2c(Cl)c2ccccc12` was “inactive”; that for `CCCCc1nc(Cl)c(CO)n1Cc1ccc(-c2ccccc2-c2nn[nH]n2)cc1` was “inactive”.
`C/C=C/C(=O)OCC(C)C`: the Potency result is “inactive”.
Consider `C#CCN[C@@H]1CCc2ccccc21`, for which the call was inactive.
For the compound `CC#C[C@]1(O)CC[C@H]2[C@@H]3CCC4=CC(=O)CCC4=C3[C@@H](c3ccc(N(C)C)cc3)C[C@@]21C`, the Potency entry is “inactive”.
Take `CC(CC(=O)O)CC(C)(C)C` (stereo not given): the Potency entry was “inactive”.
As for `CC(=O)O[Si](C)(OC(C)=O)OC(C)=O`, the Potency entry is “inactive”.
The same measure, in the same setting: the value for `C[Si](C)O[Si](C)C` was “inactive”; that for `CCCCCCCCCCCCCC[N+](C)(C)Cc1ccccc1` was 64.3 µM (active) and inactive.
Same read-out and setting: the value for `Clc1ccc2c(Cl)ccnc2c1` was “inactive”; that for `COC(=O)c1sccc1S(N)(=O)=O` was “inactive”; that for `CN(C)CCCNCCC#N` was “inactive”.
Still for that read-out and setting: the value for `COc1ccc([C@@H]2CC(=O)c3c(O)cc(O[C@@H]4O[C@H](CO[C@@H]5O[C@@H](C)[C@H](O)[C@@H](O)[C@H]5O)[C@@H](O)[C@H](O)[C@H]4O)cc3O2)cc1OC` was “inactive”.
`CCCCCC(=O)OCC`: the Potency entry was “inactive”.
As for `Cc1c2ccccc2c(C)c2c1ccc1ccccc12`, the Potency result is “inactive”.
Turning to `O=C(COCCOCCOCC(=O)Nc1c(I)cc(I)c(C(=O)O)c1I)Nc1c(I)cc(I)c(C(=O)O)c1I`, the Potency result was “inactive”.
Regarding `CCOC(=O)C(C)Oc1ccc(Oc2cnc3cc(Cl)ccc3n2)cc1` (stereo not given), the Potency result was “inactive”.
The same measure, in the same setting: in the case of `OB(O)O` it was “inactive”; in that of `O=C(Cn1ccnc1[N+](=O)[O-])NCc1ccccc1`, “inactive”.
With `Clc1nc2ccccc2s1`, the Potency result is “inactive”.
For `Cc1cc2c(s1)Nc1ccccc1N=C2N1CCN(C)CC1`, the Potency entry was “inactive”.
On to `CCCCCCOC(=O)CCCCCCCC(=O)OCCCCCC`, for which the Potency result is “inactive”.
On the same count and under the same terms, the value for `O=C(/C=C/c1ccc(O)c(O)c1)O[C@@H](C(=O)O)[C@@H](OC(=O)/C=C/c1ccc(O)c(O)c1)C(=O)O` was “inactive”.
On to `CCN(O)CC`, for which the Potency result is “inactive”.
The same measure, in the same setting: in the case of `CN(C/C=C/C#CC(C)(C)C)Cc1cccc2ccccc12` it was “inactive”; in that of `Cc1cc(NC(=O)C(=O)O)cc(C)c1Oc1ccc(O)c2c1CCC2`, “inactive”; in that of `CCOC(N)=O`, “inactive”.

For the next assay the target is unchanged. Kind of assay: Acetylcholinesterase (AChE) small molecule antagonists: enzyme-based qHTS assay (AID 1347397). Further: nearly all actives have a fitted effect of over 55% in size. The settings on record: Potency: AChE enzyme activity inhibition; outcome: AChE enzyme activity inhibition; series mostly up to 115 µM. An outline of the steps: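 First, recombinant human AChE (50 mU/mL as dispensed) received test compound or DMSO. Second, plates stood 30 min at room temperature. Third, DTNB and acetylthiocholine were added, followed by 10 min at room temperature and colorimetric detection.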
`CCOc1ccc(OCC)c(Cl)c1`: the Potency result was “inactive”.
Turning to `CN(C)CCCOC1(Cc2ccccc2)CCCCCC1`, the Potency entry is “inactive”.
The same measure, in the same setting: in the case of `COC(=O)C(C)O` (stereo not given) it was “inactive”.
In the case of `CC(C)C(C)(C)C(C)(C)C(C)(C)S`, the Potency result was “inactive”.
Same read-out and setting: in the case of `O=C1Nc2ccccc2C1(c1ccc(O)cc1)c1ccc(O)cc1` it was “inactive”; in that of `CCCCCC(=O)OCCc1ccccc1`, “inactive”.
Take `Nc1ccc(/C=C/c2ccc(N)cc2S(=O)(=O)O)c(S(=O)(=O)O)c1`: the activity change, negative = inhibition is -0.809% [at 0.435 µM] (inactive).
Consider `O=C1NC2NC(=O)NC2N1` (stereo not given), for which the Potency result was “inactive”.
The same measure, in the same setting: in the case of `CCCCCCC(O)CCOC(C)=O` (stereo not given) it was “inactive”; in that of `Cc1cnc(NC(=O)C2=C(O)c3ccccc3S(=O)(=O)N2C)s1`, “inactive”.
The same measure, in the same setting: the value for `NNc1nc(-c2ccccc2)cs1` was “inactive”; that for `C/C(C=O)=C\c1ccccc1` was “inactive”; that for `CC12CCC(C1)C(C)(C)C2O` (stereo not given) was “inactive”.
Consider `O=Cc1c2ccccc2c(Cl)c2ccccc12`, for which the Potency result is “inactive”.
The same measure, in the same setting: in the case of `CCCCc1nc(Cl)c(CO)n1Cc1ccc(-c2ccccc2-c2nn[nH]n2)cc1` it was “inactive”.
Still for that read-out and setting: in the case of `C/C=C/C(=O)OCC(C)C` it was “inactive”.
For the compound `C#CCN[C@@H]1CCc2ccccc21`, the compound was called inactive.
On to `CC#C[C@]1(O)CC[C@H]2[C@@H]3CCC4=CC(=O)CCC4=C3[C@@H](c3ccc(N(C)C)cc3)C[C@@]21C`, for which the Potency result is “inactive”.
On the same count and under the same terms, the value for `CC(CC(=O)O)CC(C)(C)C` (stereo not given) was “inactive”; that for `CC(=O)O[Si](C)(OC(C)=O)OC(C)=O` was “inactive”.
Still for that read-out and setting: the value for `C[Si](C)O[Si](C)C` was “inactive”.
The same measure, in the same setting: in the case of `CCCCCCCCCCCCCC[N+](C)(C)Cc1ccccc1` it was 64.3 µM (active); in that of `Clc1ccc2c(Cl)ccnc2c1`, “inactive”.
Turning to `COC(=O)c1sccc1S(N)(=O)=O`, the Potency entry is “inactive”.
As to `CN(C)CCCNCCC#N`, the Potency result was “inactive”.
Take `COc1ccc([C@@H]2CC(=O)c3c(O)cc(O[C@@H]4O[C@H](CO[C@@H]5O[C@@H](C)[C@H](O)[C@@H](O)[C@H]5O)[C@@H](O)[C@H](O)[C@H]4O)cc3O2)cc1OC`: the Potency result was “inactive”.
For the compound `CCCCCC(=O)OCC`, the Potency entry is “inactive”.
Still for that read-out and setting: in the case of `Cc1c2ccccc2c(C)c2c1ccc1ccccc12` it was “inactive”.
The same measure, in the same setting: in the case of `O=C(COCCOCCOCC(=O)Nc1c(I)cc(I)c(C(=O)O)c1I)Nc1c(I)cc(I)c(C(=O)O)c1I` it was “inactive”; in that of `CCOC(=O)C(C)Oc1ccc(Oc2cnc3cc(Cl)ccc3n2)cc1` (stereo not given), “inactive”.
Still for that read-out and setting: the value for `OB(O)O` was “inactive”; that for `O=C(Cn1ccnc1[N+](=O)[O-])NCc1ccccc1` was “inactive”; that for `Clc1nc2ccccc2s1` was “inactive”.
With `Cc1cc2c(s1)Nc1ccccc1N=C2N1CCN(C)CC1`, the Potency entry is “inactive”.
For `CCCCCCOC(=O)CCCCCCCC(=O)OCCCCCC`, the Potency result is “inactive”.
With `O=C(/C=C/c1ccc(O)c(O)c1)O[C@@H](C(=O)O)[C@@H](OC(=O)/C=C/c1ccc(O)c(O)c1)C(=O)O`, the Potency entry was “inactive”.
Turning to `CCN(O)CC`, the Potency result was “inactive”.
The same measure, in the same setting: in the case of `CN(C/C=C/C#CC(C)(C)C)Cc1cccc2ccccc12` it was “inactive”.
Same read-out and setting: the value for `Cc1cc(NC(=O)C(=O)O)cc(C)c1Oc1ccc(O)c2c1CCC2` was “inactive”.
Regarding `CCOC(N)=O`, the Potency entry was “inactive”.
